From PubChem BioAssay (NCATS)
Records with an inconclusive call do not appear. Active and inactive are the calls of the source. Calls come from the whole dose curve; as a rule, active = well fitted curve in the direction sought with a large enough effect; inconclusive = small, poorly fitted or top-dose-only effect, or another doubt; inactive = no such curve, though single readings can be large; an effect the other way counts as inactive or inconclusive.

What was measured:
CRL-7250 = normal cell line; assay: Cytotoxic Profiling of Annotated Libraries Using Quantitative High-Throughput Screening (AID 1296008); conditions: Five cell lines viability, CellTiter-Glo ATP luminescence, 48-72 h; max response: hits give low values; note: nearly all actives have a fitted effect of over 60% in size; for max response: % is set by controls: 0 for no effect and ±100 for the full control effect
Procedure, shortened: (§1)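 Compounds were pin-transferred onto cells and incubated 48 or 72 hr at 37 degree Celsius, 95% humidity. CellTiter-Glo was added, plates sat 10 min at room temperature, then ATP-coupled luminescence was imaged as the viability read-out.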

HEK293 = assay: as above; conditions: Five cell lines viability, CellTiter-Glo ATP luminescence, 48-72 h; max response: hits give low values
Procedure, shortened: as §1

HaCat [1] = assay: as above; conditions: Five cell lines viability, CellTiter-Glo ATP luminescence, 48-72 h; max response: hits give low values
Procedure, shortened: as §1

KB-3-1 = assay: as above; conditions: Five cell lines viability, CellTiter-Glo ATP luminescence, 48-72 h; max response: hits give low values
Procedure, shortened: as §1

NIH3T3 = assay: as above; conditions: Five cell lines viability, CellTiter-Glo ATP luminescence, 48-72 h; max response: hits give low values
Procedure, shortened: as §1

HEK293T [2] = assay: qHTS assay to identify novel small-molecules to repurpose for Merkel cell carcinoma treatment (AID 1296009); conditions: MCC and control cell lines, CellTiter-Glo viability, 72 h; at 44.8 µM (top of the series) unless noted; note: nearly all actives have a fitted effect of over 60% in size
Procedure, shortened: (§2)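 Luminescence from CellTiter-Glo, read 10 min after addition at room temperature, reported viability following a 72 hr, 37 degree celsius treatment with NPC or MIPE compounds in titration; values normalized to plate controls.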

C33A = assay: Primary qHTS to identify gynecologic anti-cancer compounds using libraries of approved drugs and bioactive compounds (AID 1345084); conditions: Gynecologic cancer cell panel viability, ATPlite luminescence, 48 h; series mostly up to 57.5 µM; note: % is set by controls: 0 for no effect and ±100 for the full control effect; nearly all actives have a fitted effect of over 55% in size
Procedure, shortened: (§3)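 Luminescence from the ATPlite ATP-monitoring reagent indicates viable cell number; lower signal means cytotoxicity. Cells received compound 16 h after seeding and were exposed for 48 h across five concentrations.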

CAOV3 = assay: as above; conditions: Gynecologic cancer cell panel viability, ATPlite luminescence, 48 h; series mostly up to 57.5 µM
Procedure, shortened: as §3

CASKI = assay: as above; conditions: Gynecologic cancer cell panel viability, ATPlite luminescence, 48 h; series mostly up to 57.5 µM
Procedure, shortened: as §3

Es-2 = assay: as above; conditions: Gynecologic cancer cell panel viability, ATPlite luminescence, 48 h; series mostly up to 57.5 µM
Procedure, shortened: as §3

HeLa = assay: as above; conditions: Gynecologic cancer cell panel viability, ATPlite luminescence, 48 h; series mostly up to 57.5 µM
Procedure, shortened: as §3

Hek293T [3] = assay: as above; conditions: Gynecologic cancer cell panel viability, ATPlite luminescence, 48 h, control line for the selectivity index; series mostly up to 57.5 µM
Procedure, shortened: as §3

JEG-3 = assay: as above; conditions: Gynecologic cancer cell panel viability, ATPlite luminescence, 48 h; series mostly up to 57.5 µM
Procedure, shortened: as §3

OV90 = assay: as above; conditions: Gynecologic cancer cell panel viability, ATPlite luminescence, 48 h; series mostly up to 57.5 µM
Procedure, shortened: as §3

HACAT [4] = assay: qHTS assay to identify novel small-molecules to repurpose for Merkel cell carcinoma treatment (AID 1296009); conditions: MCC and control cell lines, CellTiter-Glo viability, 72 h; at 44.8 µM (top of the series) unless noted; note: nearly all actives have a fitted effect of over 60% in size
Procedure, shortened: as §2

PA-1 = assay: Primary qHTS to identify gynecologic anti-cancer compounds using libraries of approved drugs and bioactive compounds (AID 1345084); conditions: Gynecologic cancer cell panel viability, ATPlite luminescence, 48 h; series mostly up to 57.5 µM; note: % is set by controls: 0 for no effect and ±100 for the full control effect; nearly all actives have a fitted effect of over 55% in size
Procedure, shortened: as §3

CC1CCC2C(C(=O)O)=CC3(O)CC(C)(C)CC123 (centres undefined)
inactive: max response (CRL-7250) 2.87% | outcome (HEK293) | max response (HaCat [1]) 0.596% | max response (KB-3-1) 4.07% | max response (NIH3T3) 1.6% | outcome (HEK293T [2]) | Potency (C33A) | Potency (CAOV3) | outcome (CASKI) | Potency (Es-2) | Potency (HeLa) | Potency (Hek293T [3]) | Potency (JEG-3) | Potency (OV90)

C=C1[C@H](OC(C)=O)[C@H]2[C@@H](OC(=O)c3ccccc3)[C@@H](C)C[C@]2(O)[C@@H](OC(C)=O)[C@H](C)/C=C/C(C)(C)C(=O)[C@H](OC(C)=O)[C@H]1OC(C)=O
inactive: max response (CRL-7250) 3.14% | max response (HEK293) -5.03% | outcome (HaCat [1]) | outcome (KB-3-1) | max response (NIH3T3) 3.53% | outcome (HACAT [4]) inactive [at 17.4 µM] | Potency (CAOV3) | Potency (Es-2) | Potency (HeLa) | Potency (Hek293T [3]) | Potency (JEG-3) | Potency (OV90) | Potency (PA-1)

CC1=C2CC(=O)C(C)CC/C=C(\C)CC2OC1=O (centres undefined)
inactive: outcome (CRL-7250) | max response (HEK293) -1.49% | outcome (HaCat [1]) | max response (KB-3-1) 1.48% | max response (NIH3T3) 2.98% | outcome (HACAT [4]) | Potency (CAOV3) | outcome (CASKI) | Potency (Es-2) | Potency (HeLa) | Potency (Hek293T [3]) | Potency (JEG-3) | Potency (OV90) | Potency (PA-1)

C=CC(C)(CC/C=C(\C)C(=O)OC)OC1OC(COC(=O)CC(C)(O)CC(=O)O)C(O)C(O)C1O (centres undefined)
inactive: max response (CRL-7250) -11.6% | outcome (HEK293) | max response (HaCat [1]) 3.32% | max response (KB-3-1) 1.2% | max response (NIH3T3) -0.702% | outcome (HEK293T [2]) inactive [at 17.4 µM] | Potency (C33A) | Potency (CAOV3) | outcome (CASKI) | Potency (Es-2) | Potency (HeLa) | Potency (Hek293T [3]) | Potency (JEG-3) | Potency (OV90) | Potency (PA-1)

COc1cc(/C=C/C(=O)O[C@@H]2O[C@H](CO)[C@@H](O)[C@H](O)[C@H]2O)ccc1O
inactive: max response (CRL-7250) 2.76% | outcome (HEK293) | max response (HaCat [1]) 3.8% | max response (KB-3-1) -1.87% | max response (NIH3T3) 0.679% | outcome (HEK293T [2]) | Potency (C33A) | Potency (CAOV3) | outcome (CASKI) | Potency (Es-2) | Potency (HeLa) | Potency (Hek293T [3]) | Potency (JEG-3) | Potency (OV90) | Potency (PA-1)

O=C(OC[C@H]1O[C@H](O[C@H]2CO[C@H](CO)[C@@H](O)[C@@H]2O)[C@H](O)[C@@H](O)[C@H]1O)c1ccccc1
inactive: max response (CRL-7250) -5.33% | outcome (HEK293) | max response (HaCat [1]) -15.9% | max response (KB-3-1) -0.911% | max response (NIH3T3) 4.33% | outcome (HEK293T [2]) inactive [at 17.4 µM] | Potency (C33A) | Potency (CAOV3) | outcome (CASKI) | Potency (Es-2) | Potency (HeLa) | Potency (Hek293T [3]) | Potency (JEG-3) | Potency (OV90) | Potency (PA-1)

COc1ccc2c(c1)N1C(=O)C[C@@]34C=CC[N@+]5([O-])CC[C@H]2[C@H](CC3)[C@@]145
inactive: max response (CRL-7250) 0.465% | outcome (HEK293) | max response (HaCat [1]) 0.691% | outcome (KB-3-1) | max response (NIH3T3) -2.66% | outcome (HEK293T [2]) | Potency (C33A) | Potency (CAOV3) | outcome (CASKI) | Potency (Es-2) | Potency (HeLa) | Potency (Hek293T [3]) | Potency (JEG-3)

COc1c(O[C@@H]2O[C@H](CO)[C@@H](O)[C@H](O)[C@H]2O)c(CCC(=O)O)cc2ccoc12
inactive: max response (CRL-7250) -9.14% | max response (HEK293) -0.3% | outcome (HaCat [1]) | max response (KB-3-1) 2.96% | max response (NIH3T3) 0.4% | outcome (HACAT [4]) | Potency (CAOV3) | outcome (CASKI) | Potency (Es-2) | Potency (HeLa) | Potency (Hek293T [3]) | Potency (OV90) | Potency (PA-1)

C/C(=C\CCC(C)(C)O)CCO[C@@H]1O[C@H](CO[C@@H]2O[C@@H](C)[C@H](O)[C@@H](O)[C@H]2O)[C@@H](O)[C@H](O)[C@H]1O
inactive: outcome (CRL-7250) | max response (HEK293) -3.15% | outcome (HaCat [1]) | max response (KB-3-1) 4.26% | outcome (NIH3T3) | outcome (HACAT [4]) inactive [at 17.4 µM] | Potency (CAOV3) | outcome (CASKI) | Potency (Es-2) | Potency (HeLa) | Potency (Hek293T [3]) | Potency (JEG-3) | Potency (OV90) | Potency (PA-1)

CC1=C[C@H]2[C@@H](CC1=O)[C@H](C)C[C@H](O)[C@H]2C(C)C
inactive: max response (CRL-7250) -22.7% | max response (HEK293) -24.5% | outcome (HaCat [1]) | max response (KB-3-1) -6.12% | max response (NIH3T3) -7.42% | outcome (HACAT [4]) | Potency (C33A) | outcome (CASKI) | Potency (Es-2) | Potency (HeLa) | Potency (Hek293T [3]) | Potency (JEG-3) | Potency (OV90) | Potency (PA-1)

CC1CCC23COC(=O)C2=CC(O)CC3C1(C)CCc1ccoc1 (centres undefined)
inactive: max response (CRL-7250) 1.42% | outcome (HEK293) | max response (HaCat [1]) -3.63% | max response (KB-3-1) -2.5% | max response (NIH3T3) -7.2% | outcome (HEK293T [2]) | Potency (C33A) | Potency (CAOV3) | outcome (CASKI) | Potency (Es-2) | Potency (HeLa) | Potency (Hek293T [3]) | Potency (JEG-3) | Potency (OV90) | Potency (PA-1)

C=C[C@@](C)(CCC=C(C)C)O[C@@H]1O[C@H](CO[C@@H]2OC[C@H](O)[C@H](O)[C@H]2O)[C@@H](O)[C@H](O)[C@H]1O
inactive: outcome (CRL-7250) | outcome (HEK293) | max response (HaCat [1]) 0.544% | outcome (KB-3-1) | max response (NIH3T3) 4.46% | outcome (HEK293T [2]) inactive [at 17.4 µM] | Potency (C33A) | Potency (CAOV3) | outcome (CASKI) | Potency (Es-2) | Potency (HeLa) | Potency (Hek293T [3]) | Potency (JEG-3) | Potency (OV90) | Potency (PA-1)

C=C(C(=O)O)[C@@H]1CC[C@@]2(C)CCC[C@@](C)(O)[C@@H]2C1
inactive: max response (CRL-7250) -2.07% | max response (HEK293) -3.93% | outcome (HaCat [1]) | max response (KB-3-1) 5.56% | max response (NIH3T3) 1.2% | outcome (HACAT [4]) | Potency (C33A) | outcome (CASKI) | Potency (Es-2) | Potency (HeLa) | Potency (Hek293T [3]) | Potency (JEG-3) | Potency (OV90) | Potency (PA-1)
